Test [1] can be described thus: qHTS to identify inhibitors of the type 1 interferon - major histocompatibility complex class I in skeletal muscle: primary screen against the NCATS Pharmaceutical Collection (AID 1347407).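 Further: luminescence of HiBiT knocked into endogenous HLA-B as interferon-induced MHC class I level.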 Further: potency means the concentration at half of the fitted maximal effect. Put shortly:
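Compounds […] were added to CRISPR-engineered HLA-B-HiBiT C25cl48 human myoblasts with 4.0 ng/ml IFN-beta. After 24 hrs at 37 C, cells were lysed and HiBiT luminescence measured.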
On the technique in general: In qHTS, concentration-response curves come from the screen itself.

The nature of test [2]: qHTS to identify inhibitors of the type 1 interferon - major histocompatibility complex class I in skeletal muscle: primary screen against the NCATS Mechanism Interrogation Plate v5.0 (MIPE) Libary (AID 1347411). Further: nearly all actives have a fitted effect of over 65% in size. Further: potency means the concentration at half of the fitted maximal effect. The method, boiled down:
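Luminescence from CRISPR HiBit-tagged endogenous HLA-B in human myoblasts reported MHC class I level after 24 h of IFN-beta (4 ng/ml) plus compound. Compounds ran as 11-point 1:3 series, top 46 uM final.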

Test [3] deals with Protein phosphatase 1D (Homo sapiens) (UniProt O15297). In words: RapidFire Mass Spectrometry qHTS Assay for Modulators of WT P53-Induced Phosphatase 1 (WIP1) (AID 1347424).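 Further: amount of dephosphorylated VEPPL-S-QETFS peptide product formed by WIP1; series mostly up to about 63 µM.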 The method, boiled down:
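Mass-spectrometric measurement of dephosphorylated peptide after a 5 min room-temperature reaction of 10 nM WIP1 with 2 uM phosphopeptide, following 1 h compound preincubation in 30 mM MgCl2 buffer.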

Test [4] shares this target. Description: Rhodamine-PBP qHTS Assay for Modulators of WT P53-Induced Phosphatase 1 (WIP1) (AID 1347425). Put shortly:
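Steps: enzyme with Rh-PBP sensor and compounds, room-temperature incubation of 1 hr, baseline read, addition of VEPPL-pS-QETFS (10 uM final), kinetic fluorescence reads at 525/598 nm. Activity equals final minus baseline signal.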

A short description of test [5]: Primary qHTS for inhibitors of La Crosse Virus (LACV) - induced cell death in SH-SY5Y cells (AID 1508616).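 Further: top concentration of the series differs between compounds; higher means more rescue of cells from virus-induced death.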 The method, boiled down:
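Rescue of virus-induced death was read as ATPLite luminescence after 6 days at 37C, scaled between DMSO wells with LACV and without virus. Cells were SH-SY5Y, 6000/well, infected at 0.01 MOI after compound addition.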

The nature of test [6]: qHTS for inhibitors of adenylyl cyclases using a fission yeast platform: a pilot screen against the NCATS LOPAC library (AID 1347410). The method, boiled down: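 GFP from fbp1-GFP reporter, read by Acumen laser cytometry, indicates AC inhibition in fission yeast expressing AC9, GNAS and PDE4D2. Cells grown 18 h in the dark at 30C with compounds, final up to 57 uM.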
Test [7] can be described thus: Validation qHTS assay for inhibitors of Activation Induced Cytidine Deaminase (AID): UDG Counterscreen signal (AID 1347427). Put shortly: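 Fluorescence at 560 nm excitation, 665 nm emission reports UDG signal after 250 mM NaOH (2x) addition and 30 min. Enzymes (AID 1 uM, UDG 2 U/mL, at 4/3x) preincubated 10 min with compound, then 4 h with 4x 250 nM DJC20/DJC23 substrate at room temperature.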

Test [8] deals with Single-stranded DNA cytosine deaminase (Homo sapiens) (UniProt Q9GZX7). Description: Validation qHTS assay for inhibitors of Activation Induced Cytidine Deaminase (AID): AID signal (AID 1347429). The method, boiled down:
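Compounds (final up to 114 uM) preincubated with AID plus UDG; 250 nM DJC20/DJC23 substrate mix (4x stock) added, 4 hr at room temperature, then NaOH, 30 min. Read 1 fluorescence at 540 nm excitation, 590 nm emission.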

Test [9] in a line: Tertiary RLuc qRT-PCR qHTS assay for Zika virus inhibitors (AID 1347169). Further: potency means the concentration at half of the fitted maximal effect; nearly all actives have a fitted effect of over 55% in size. The method, boiled down: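 Orthogonal cell-based readout: luminescence measured 1-1.5 hrs after adding live-cell Renilla substrate to Vero cells that had been infected with ZIKV-RLuc (MOI 1-2) post-compound, incubated 48-72 hrs at 37 degrees C.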
The target of test [10] is Calcium and integrin-binding protein 1 (Homo sapiens) (UniProt Q99828). Description: Confirmatory qHTS for Identification of Calcium Integrin Binding Protein 1 (CIB1) Competitor (AID 1508617). Further: potency means the concentration at half of the fitted maximal effect; nearly all actives have a fitted effect of over 65% in size. Put shortly:
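Binding competition between test compounds and fluorescent alphaIIb peptide for 1 uM CIB1-GST is monitored by FP at 480/540 nm. Final compound range is up to 114 uM; unlabeled peptide serves as reference competitor.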

Molecules are shown by their SMILES. “And” between values parts separate entries of the source, which are not always exact repeats. Equal entries are not always repeated. Unmarked numbers belong to inactive results. Results filed as inconclusive are left out. The source made the active and inactive calls. The call rests on the fitted dose curve; in most records, active means well fitted curve in the direction sought with a large enough effect; inconclusive means small, poorly fitted or top-dose-only effect, or another doubt; inactive means no such curve, though single readings can be large; an effect the other way counts as inactive or inconclusive. Non-standard residues stand in square brackets, D forms with d. Residues, ends and D or L forms follow the SMILES beside them. *: point of attachment. Sta = CC(C)C[C@H](N)[C@@H](O)CC(=O)O; Isovaleryl = CC(C)CC(=O)*

Sequence of Single-stranded DNA cytosine deaminase (Homo sapiens) (Q9GZX7 whole entry, looked up): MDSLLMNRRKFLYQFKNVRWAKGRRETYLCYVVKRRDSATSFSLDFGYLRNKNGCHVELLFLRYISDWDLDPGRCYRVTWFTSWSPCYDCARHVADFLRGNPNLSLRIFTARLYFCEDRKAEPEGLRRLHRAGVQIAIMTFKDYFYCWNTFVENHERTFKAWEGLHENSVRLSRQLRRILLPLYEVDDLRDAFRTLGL
Sequence of Protein phosphatase 1D (Homo sapiens) (O15297 whole entry, looked up): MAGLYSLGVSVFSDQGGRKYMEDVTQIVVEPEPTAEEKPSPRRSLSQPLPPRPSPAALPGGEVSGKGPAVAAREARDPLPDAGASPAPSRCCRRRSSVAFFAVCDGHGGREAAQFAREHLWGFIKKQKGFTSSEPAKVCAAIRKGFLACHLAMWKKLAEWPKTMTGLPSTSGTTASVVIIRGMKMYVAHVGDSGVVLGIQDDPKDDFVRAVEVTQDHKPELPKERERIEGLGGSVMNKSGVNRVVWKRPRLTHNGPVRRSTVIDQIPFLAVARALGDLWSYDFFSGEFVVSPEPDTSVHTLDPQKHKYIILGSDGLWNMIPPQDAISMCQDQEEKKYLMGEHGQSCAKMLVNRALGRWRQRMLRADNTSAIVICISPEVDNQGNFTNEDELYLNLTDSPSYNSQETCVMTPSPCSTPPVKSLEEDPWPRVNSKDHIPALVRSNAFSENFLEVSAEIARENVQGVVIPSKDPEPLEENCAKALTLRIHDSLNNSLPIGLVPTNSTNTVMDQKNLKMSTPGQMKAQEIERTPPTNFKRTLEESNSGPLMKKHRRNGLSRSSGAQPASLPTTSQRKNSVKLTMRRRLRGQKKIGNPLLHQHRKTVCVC
Sequence of Calcium and integrin-binding protein 1 (Homo sapiens) (Q99828 whole entry, looked up): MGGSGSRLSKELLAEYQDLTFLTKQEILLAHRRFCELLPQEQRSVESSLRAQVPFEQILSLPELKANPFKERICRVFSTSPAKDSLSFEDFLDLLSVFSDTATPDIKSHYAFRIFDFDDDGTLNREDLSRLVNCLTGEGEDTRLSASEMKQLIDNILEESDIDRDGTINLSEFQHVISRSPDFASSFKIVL

As for `Cc1cc(=O)oc2cc(O)ccc12`, the Potency entry in [1], in test [2], in test [3] and in [5] was “inactive” throughout. Besides, the outcome in test [4] was inactive.

Take `O=C(O)c1cccnc1Nc1cccc(C(F)(F)F)c1`: the Potency entry in test [1], in test [7] and in test [5] was “inactive” each time. For the same molecule, the molecule was called inactive in [6], in test [4] and in test [8].

On to `CCOC(=O)c1c(C)n(C)c2ccc(O)cc12`, for which the Potency result in test [1], in [2], in test [3] and in [5] was “inactive” in each case. Besides, in [4], the outcome was inactive.

As to `S=c1nc[nH]c2nc[nH]c12`, the Potency in test [9] is 20.8 µM (active). The Potency entry in test [1], in test [2], in [3] and in [5] was “inactive” in each case. The call in [4] was inactive.

For the molecule `CC(C)C[C@H](NC(=O)[C@H](Cc1ccccc1)NC(=O)c1cnccn1)B(O)O`, the Potency in [9] was 0.037 µM (active); in [1] it was 0.0745 µM (active); in test [2], 0.0415 µM (active). Also, the Potency result in test [3] and in [5] was “inactive” throughout. Besides, the result in [4] was inactive.

On to `CC1(C)NC(=O)N(c2ccc([N+](=O)[O-])c(C(F)(F)F)c2)C1=O`, for which the Potency entry in [1], in test [2], in test [3], in test [7] and in test [5] was “inactive” in each case. Besides, the outcome in test [6], in test [4] and in [8] was inactive.

In the case of `CCc1nc(N)nc(N)c1-c1ccc(Cl)cc1`, the Potency in test [9] is 11.7 µM (active) and 16.5 µM (active). Further, the Potency result in test [2], in [3] and in test [5] was “inactive” throughout. The outcome in test [4] was inactive.

On to `CC(C)c1ccc2oc3nc(N)c(C(=O)O)cc3c(=O)c2c1`, for which the Potency entry in test [1] and in [3] was “inactive” each time. In addition, in [4], the molecule was called inactive.

As for `Cc1ncc([N+](=O)[O-])n1CC(C)O` (centres undefined), the Potency entry in test [1], in test [2], in test [3] and in test [5] was “inactive” each time. Further, the outcome in [4] was inactive.

With `Cc1cccc(C)c1OCC(=O)N[C@@H](Cc1ccccc1)[C@@H](O)C[C@H](Cc1ccccc1)NC(=O)[C@H](C(C)C)N1CCCNC1=O`, the Potency result in [1], in test [3] and in test [5] was “inactive” in each case. Besides, the call in test [4] was inactive.

Take `Cn1c(NCCN(CCO)CCCc2ccc([N+](=O)[O-])cc2)cc(=O)n(C)c1=O`: the Potency result in test [1], in test [2], in test [3] and in test [5] was “inactive” throughout. The outcome in test [4] was inactive.

As to `CCCCC(CC)COC(=O)C(C#N)=C(c1ccccc1)c1ccccc1` (centres undefined), the Potency result in test [1], in [2], in [3] and in test [5] was “inactive” each time. Also, in test [4], the molecule was classed as inactive.

For the molecule `COC(=O)N[C@H](C(=O)N[C@@H](Cc1ccccc1)[C@@H](O)CN(Cc1ccc(-c2ccccn2)cc1)NC(=O)[C@@H](NC(=O)OC)C(C)(C)C)C(C)(C)C`, the Potency result in test [1], in test [3] and in [5] was “inactive” each time. Besides, the molecule was classed as inactive in [4].

Take `Cc1cc2cc3c(C)cc(=O)oc3c(C)c2o1`: the Potency result in test [1], in test [2], in test [3] and in test [5] was “inactive” in each case. Besides, the outcome in test [4] was inactive.

For the molecule `CS(=O)(=O)OCCCCOS(C)(=O)=O`, the Potency entry in [1], in test [2], in test [3] and in test [5] was “inactive” throughout. Moreover, in [4], the outcome was inactive.

Turning to `O=C(O)c1cc(=O)c2c(OCC(O)COc3cccc4oc(C(=O)O)cc(=O)c34)cccc2o1`, the Potency result in [1], in [2], in test [3] and in test [5] was “inactive” in each case. For the same molecule, the molecule was called inactive in test [4].

For the molecule `Cc1c(C(=O)NN2CCCCC2)nn(-c2ccc(Cl)cc2Cl)c1-c1ccc(Cl)cc1`, the Potency result in test [1], in test [3] and in test [5] was “inactive” each time. Also, the molecule was called inactive in test [4].

As to `CN(C)c1ccc(O)c2c1C[C@H]1C[C@H]3[C@H](N(C)C)C(=O)C(C(N)=O)=C(O)[C@@]3(O)C(=O)C1=C2O`, the Potency result in test [1], in test [2], in [3] and in test [5] was “inactive” in each case. Besides, the outcome in test [4] was inactive.

For `CC(C)CC(=O)N[C@H](C(=O)N[C@H](C(=O)N[C@@H](CC(C)C)[C@@H](O)CC(=O)N[C@@H](C)C(=O)N[C@@H](CC(C)C)[C@@H](O)CC(=O)O)C(C)C)C(C)C` (Isovaleryl-VV[Sta]A[Sta]-OH), the Potency result in [1], in test [2], in test [3] and in test [5] was “inactive” each time. Further, the call in test [4] was inactive.

As to `CCCc1cc(=O)[nH]c(=S)[nH]1`, the Potency result in test [1], in test [2], in test [3] and in test [5] was “inactive” each time. In addition, in test [4], the molecule was called inactive.

In the case of `Cc1ccc(C)c(OCCCC(C)(C)C(=O)O)c1`, the Potency result in [1], in [2], in [3] and in test [5] was “inactive” throughout. Moreover, in [4], the call was inactive.

For `COCCCN1CCC(NC(=O)c2cc(Cl)c(N)c3c2OCC3)CC1`, the Potency entry in test [1], in test [2], in test [3] and in test [5] was “inactive” throughout. The outcome in [4] was inactive.

As to `C=CCc1cc(OC)c(O)c(C(=O)NCCO)c1`, the Potency result in test [1], in test [3] and in [5] was “inactive” each time. The molecule was classed as inactive in test [4].

With `Cc1ccc(C(=O)c2cc(O)c(O)c([N+](=O)[O-])c2)cc1`, the Potency result in test [1], in test [3] and in test [5] was “inactive” in each case. In addition, the molecule was classed as inactive in test [4].

As for `N=C(N)c1ccc2cc(OC(=O)c3ccc(N=C(N)N)cc3)ccc2c1`, the Potency entry in [1], in test [2], in test [3] and in test [5] was “inactive” throughout. Also, the result in [4] was inactive.

With `CCC(C)(Oc1ccc(C2(c3ccc(OC(C)(CC)C(=O)O)cc3)CCCCC2)cc1)C(=O)O` (centres undefined), the Potency entry in [1], in test [2] and in test [5] was “inactive” each time. In addition, in test [4], the outcome was inactive.

Turning to `CC(C)Oc1ccc2c(=O)c(-c3ccccc3)coc2c1`, the Potency result in test [1], in test [2], in test [3] and in test [5] was “inactive” throughout. Besides, in test [4], the molecule was classed as inactive.

Take `Oc1ccc(OCc2ccccc2)cc1`: the Potency result in test [1], in test [2], in [3] and in [5] was “inactive” throughout. Also, in test [4], the result was inactive.

As to `CCC1=C(C)CN(C(=O)NCCc2ccc(S(=O)(=O)NC(=O)NC3CCC(C)CC3)cc2)C1=O` (centres undefined), the Potency result in [1], in [2], in test [3] and in [5] was “inactive” each time.

Take `COc1cc(Nc2c(C#N)cnc3cc(OCCCN4CCN(C)CC4)c(OC)cc23)c(Cl)cc1Cl`: the Potency in test [1] is 7.45 µM (active); in test [2], 7.39 µM (active); in test [10], 44.7 µM (active). The Potency entry in test [3] and in [5] was “inactive” in each case. Further, the molecule was classed as inactive in test [4].

For the molecule `COC1=C(OC)C(=O)C(CCCCCCCCCCO)=C(C)C1=O`, the Potency entry in test [1], in [2], in test [3] and in test [5] was “inactive” in each case. Besides, in test [4], the molecule was called inactive.

Take `COc1cc2nc(N3CCN(C(=O)C4CCCO4)CC3)nc(N)c2cc1OC` (centres undefined): the Potency result in test [1], in test [3], in test [7] and in [5] was “inactive” in each case. Further, the molecule was called inactive in test [4] and in [8].

Source of the values: PubChem BioAssay (NCATS).
